# Measured values as given in PubChem BioAssay (Tox21).
# Records with an inconclusive call do not appear. The source made the active and inactive calls. The call rests on the fitted dose curve; in most records, active means well fitted activation curve with a large enough effect in the signal ratio in the repeat runs (not every such curve was filed as active); inconclusive means weak or mixed curves, or effect the other way; inactive means no such curve, though single readings can be large or run the other way; the % refers to the signal ratio.
# Target: Peroxisome proliferator-activated receptor gamma (Homo sapiens) (UniProt P37231)
# Assay: qHTS assay to identify small molecule agonists of the peroxisome proliferator-activated receptor gamma (PPARg) signaling pathway (AID 743094)
# Conditions: HEK293H PPARg-UAS-bla, beta-lactamase FRET ratio, 17 h; series mostly up to 57 µM
# Summary of the method: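 Quantitative HTS agonist mode: stable HEK293H line with UAS-beta-lactamase reporter under PPARg control, 17 h compound exposure at 37C, fluorescence after 1 h FRET substrate loading at room temperature.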
# Sequence of Peroxisome proliferator-activated receptor gamma (Homo sapiens) (P37231 whole entry, looked up): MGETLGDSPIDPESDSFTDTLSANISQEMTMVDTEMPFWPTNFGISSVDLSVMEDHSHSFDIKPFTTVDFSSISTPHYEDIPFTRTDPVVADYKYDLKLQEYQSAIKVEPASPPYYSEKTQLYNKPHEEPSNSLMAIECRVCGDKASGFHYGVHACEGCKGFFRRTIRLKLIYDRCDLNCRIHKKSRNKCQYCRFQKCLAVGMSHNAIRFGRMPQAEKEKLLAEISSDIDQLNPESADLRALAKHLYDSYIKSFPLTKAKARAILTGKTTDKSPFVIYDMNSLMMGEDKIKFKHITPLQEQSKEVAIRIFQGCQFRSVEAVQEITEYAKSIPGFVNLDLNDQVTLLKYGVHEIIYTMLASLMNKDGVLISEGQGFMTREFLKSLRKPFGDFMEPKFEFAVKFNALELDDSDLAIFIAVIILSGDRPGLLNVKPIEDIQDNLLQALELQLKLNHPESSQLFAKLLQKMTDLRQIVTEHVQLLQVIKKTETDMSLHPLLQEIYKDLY
row,SMILES,outcome
1,COC(=O)[C@@H](N)CCCN/C(N)=N/[N+](=O)[O-],inactive
2,CCNc1nc(Cl)nc(NC(C)(C)C)n1,inactive
3,CCOC(=O)N(C)N=O,inactive
4,NCCOS(=O)(=O)O,inactive
5,Cc1ccc(-c2nc3ccc(C)cn3c2CC(=O)N(C)C)cc1,inactive
6,Cc1ccc2cc(C)ccc2c1,inactive
7,C[C@H](N)C(=O)c1ccccc1,inactive
8,C=CCN1CC[C@]23CCCC[C@H]2[C@H]1Cc1ccc(O)cc13,inactive
9,COc1cccc(C=O)c1,inactive
10,CCN[C@H](C)Cc1cccc(C(F)(F)F)c1,inactive
11,CCN(CCO)CCn1c(Cc2ccccc2)nc2c1c(=O)n(C)c(=O)n2C,inactive
12,CN(C)CCN(C)C,inactive
13,CCCOC(=O)Cc1ccc(OCC(=O)N(CC)CC)c(OC)c1,inactive
14,CC[C@H](O)C(C[C@H](C)N(C)C)(c1ccccc1)c1ccccc1,inactive
15,O=CCCl,inactive
16,Cn1c(N)nc2c3cccnc3ccc21,inactive
17,Cl/C=C/CCl,inactive
18,C=CCc1cc(OC)c2c(c1)OCO2,inactive
19,COc1ccc(C=O)cc1O,inactive
20,CCOC(=O)C(SP(=S)(OC)OC)c1ccccc1 (stereo unspecified),inactive
21,O=c1[nH]oc2c1CCNC2,inactive
